Positions count from the first letter of the chain named.

Common to all, as to assay: yeast three-hybrid, YBZ-1, SC-Leu-His + 0.5 mM 3-AT, 4 days
What all share (settings): tags: N-Gal4 AD-HA kept; label: inside an RPR1-promoter hybrid RNA with tandem MS2 sites; ssRNA

For one assay, the target named is PUM1 PUF domain R8-SRR (Homo sapiens, UniProt Q14671 828-1176, N1122S;Y1123R;Q1126R). Put shortly: (§1)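 The interaction score is the log change in variant frequency from input to selection. Scores were computed in log2 with a pseudocount of 1 for absent variants, using Illumina sequencing of PCR-amplified repeat regions. The input came from four days on SC-Leu and the selection from four days on SC-Leu-His + 0.5 mM 3-AT. The cells were strain YBZ-1 (LexA–MS2 coat fusion, HIS3 reporter) co-expressing Pumilio-1 PUF domain libraries and matching RNA elements from a centromeric plasmid.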

A further assay concerns the target T1, PUM1 PUF domain R6-SRR (Homo sapiens, UniProt Q14671 828-1176, N1043S;Y1044R;Q1047R).
T1 sequence: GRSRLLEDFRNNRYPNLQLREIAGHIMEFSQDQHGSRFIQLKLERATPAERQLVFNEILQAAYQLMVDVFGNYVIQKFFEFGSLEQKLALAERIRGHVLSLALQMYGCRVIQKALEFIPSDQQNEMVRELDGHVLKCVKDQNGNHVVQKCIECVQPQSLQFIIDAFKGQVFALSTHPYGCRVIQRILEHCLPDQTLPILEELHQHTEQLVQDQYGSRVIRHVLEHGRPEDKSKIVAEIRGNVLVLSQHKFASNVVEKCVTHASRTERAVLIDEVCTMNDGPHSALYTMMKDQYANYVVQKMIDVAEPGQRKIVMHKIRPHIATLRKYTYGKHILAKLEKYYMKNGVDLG
Put shortly: as §1

Another assay concerns the target T2, PUM1 PUF domain R6-AYG (Homo sapiens, UniProt Q14671 828-1176, N1043A;Q1047G).
T2 sequence: T1 sequence with S216A, R217Y, R220G
An outline of the steps: as §1

Another assay addresses T3, PUM1 PUF domain R6-LFV (Homo sapiens, UniProt Q14671 828-1176, N1043L;Y1044F;Q1047V).
T3 sequence: T1 sequence with S216L, R217F, R220V
An outline of the steps:
as §1

A further assay deals with PUM1 PUF domain R7-NPR (Homo sapiens, UniProt Q14671 828-1176, S1079N;N1080P;E1083R). An outline of the steps:
as §1

Another assay concerns the target PUM1 PUF domain R7-TTG (Homo sapiens, UniProt Q14671 828-1176, S1079T;N1080T;E1083G). An outline of the steps: as §1
The target in another assay is PUM1 PUF domain R5-WRD (Homo sapiens, UniProt Q14671 828-1176, C1007W;Q1011D). An outline of the steps:
as §1

Turning to “GGCUAGAACUAGUGGAUCCCCCGGCGCCCGGCGGCUCGAGCCCGGGUAAGUGUAAAUAGUCUGCAUGCCGCCGGGCGCCAUGCCUGCAGGUCGACUCUAGAAAACAUG”, the binding signal is 1.78 log2 enrichment (interaction score) with PUM1 PUF domain R8-SRR, 3.04 log2 enrichment (interaction score) in the assay with PUM1 PUF domain R6-SRR and 1.05 log2 enrichment (interaction score) with PUM1 PUF domain R6-AYG.

On to “GGCUAGAACUAGUGGAUCCCCCGGCGCCCGGCGGCUCGAGCCCGGGUAAGCGUAAAUAGUCUGCAUGCCGCCGGGCGCCAUGCCUGCAGGUCGACUCUAGAAAACAUG”, for which the binding signal with PUM1 PUF domain R8-SRR was 2.8 log2 enrichment (interaction score).

Consider “GGCUAGAACUAGUGGAUCCCCCGGCGCCCGGCGGCUCGAGCCCGGGUAAGUGCAAAUAGUCUGCAUGCCGCCGGGCGCCAUGCCUGCAGGUCGACUCUAGAAAACAUG”, for which the binding signal with PUM1 PUF domain R6-SRR was 3.26 log2 enrichment (interaction score).

“GGCUAGAACUAGUGGAUCCCCCGGCGCCCGGCGGCUCGAGCCCGGGUAAGUGAAAAUAGUCUGCAUGCCGCCGGGCGCCAUGCCUGCAGGUCGACUCUAGAAAACAUG”: the binding signal with PUM1 PUF domain R6-LFV was 5.6 log2 enrichment (interaction score); in the assay with PUM1 PUF domain R6-AYG, 2.71 log2 enrichment (interaction score).

For “GGCUAGAACUAGUGGAUCCCCCGGCGCCCGGCGGCUCGAGCCCGGGUAAGUCUAAAUAGUCUGCAUGCCGCCGGGCGCCAUGCCUGCAGGUCGACUCUAGAAAACAUG”, the binding signal with PUM1 PUF domain R7-NPR was 0.79 log2 enrichment (interaction score).

For “GGCUAGAACUAGUGGAUCCCCCGGCGCCCGGCGGCUCGAGCCCGGGUAAGUUUAAAUAGUCUGCAUGCCGCCGGGCGCCAUGCCUGCAGGUCGACUCUAGAAAACAUG”, the results for the binding signal with PUM1 PUF domain R7-NPR and in the assay with PUM1 PUF domain R7-TTG were 5.02 log2 enrichment (interaction score) and 3.76 log2 enrichment (interaction score), respectively.

For “GGCUAGAACUAGUGGAUCCCCCGGCGCCCGGCGGCUCGAGCCCGGGUAAGUGUUAAUAGUCUGCAUGCCGCCGGGCGCCAUGCCUGCAGGUCGACUCUAGAAAACAUG”, the binding signal with PUM1 PUF domain R5-WRD was 2.27 log2 enrichment (interaction score).

The record behind these values is article PMC8384837, “Expanding the binding specificity for RNA recognition by a PUF domain”.
